Bioassay records as filed in PubChem BioAssay.
Sampled rows, rich in hits. Any-hit rate of the full collection: about 2.9%.
ABHD5 PLIN5 PPI: ABHD5-PLIN5 protein interaction inhibition; Q00G26+Q8WTS1; Split G. princeps luciferase complementation, luminescence, 4 h; inhibition, % at 4 µM; 0.78% of 360,000 active;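 active = inhibition above the mean inhibition across every tested compound plus 3 SD, cut at about 22% in these data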
HGIII-sPLA2 inh: Inhibits HGIII-sPLA2 liposome hydrolysis, primary screen; QFRET BODIPY PC-A2 liposome hydrolysis, fluorescence; 0.56% of 370,000 active; inhibition, % at 12.2 µM; Q9NZ20;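 active = inhibition above mean plus 3 SD of compounds lying within the high and low control bounds, cut at about 19% in these data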
Target sequence (Q9NZ20 whole entry, looked up): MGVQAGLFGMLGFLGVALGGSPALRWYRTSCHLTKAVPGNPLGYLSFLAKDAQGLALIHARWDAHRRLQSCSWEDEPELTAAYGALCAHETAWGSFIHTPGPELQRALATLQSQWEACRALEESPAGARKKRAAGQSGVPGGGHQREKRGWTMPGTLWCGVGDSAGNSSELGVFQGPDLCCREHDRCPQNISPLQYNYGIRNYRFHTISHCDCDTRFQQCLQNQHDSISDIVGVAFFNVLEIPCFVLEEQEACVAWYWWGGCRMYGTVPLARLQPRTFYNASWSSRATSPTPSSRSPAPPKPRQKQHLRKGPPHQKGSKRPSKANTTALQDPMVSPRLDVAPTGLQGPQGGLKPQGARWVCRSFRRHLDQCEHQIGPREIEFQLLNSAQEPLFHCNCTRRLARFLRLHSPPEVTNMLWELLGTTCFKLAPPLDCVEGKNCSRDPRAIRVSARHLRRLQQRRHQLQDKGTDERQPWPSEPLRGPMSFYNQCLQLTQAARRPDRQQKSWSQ
DAGLB inh: blocks human DAGLB lipase activity; Q8NCG7; HEK293T DAGLB membrane lysate, EnzChek fluorogenic substrate; inhibition, % at 5.17 µM; 0.059% of 340,000 active; in the data active = inhibition above about 34%
Myeloid diff MLP: compounds promoting myeloid differentiation. ER-HoxA9 myeloid progenitors, lysozyme-GFP differentiation, flow cytometry. calls only at 10 µM. 1% of 360,000 active. AID 624256;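 active = normalized GFP-positive differentiation at or above the plate's own cutoff, the solvent-only control mean plus 3 SD; inconclusive = no clear call, values can overlap the other calls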;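 also: cells exposed to compound for four days before flow analysis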
Rtt109 HAT inh: C. albicans Rtt109 histone acetyltransferase inhibition; 0.16% of 330,000 active; inhibition, % at 34.9 µM; purified Rtt109/Vps75, ThioGlo CoA-SH fluorescence, 4 h; Q5AAJ8;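 active = inhibition of at least 50% in every replicate; inconclusive = best replicate reaches 50% inhibition but some replicates fall short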
H9c2 protect: protects H9c2 cardiomyocytes from peroxide injury | H2O2 injury protection, ATPLite, 2 h | protection from H2O2 cell death, % at 20 µM | 0.63% of 360,000 active;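 active = compounds giving at least 50% protection of heart cells from peroxide-induced death in the single-dose screen, raw or plate-pattern-corrected value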
Of the large screens only hits and unclear results are named; the others gave an inactive call.

CCOc1ccc(OCC)c(S(=O)(=O)NCCCN2CCOCC2)c1	none
CSc1ncc(Cl)c(C(=O)Nc2nnc(SC/C=C/c3ccccc3)s2)n1	none
COc1cc(C=C2Cc3ccccc3C2=O)cc(OC)c1OC	ABHD5 PLIN5 PPI 22 (no result: DAGLB inh, Rtt109 HAT inh)
O=C(NN=Cc1ccc(O)c(O)c1)c1ccccc1	none (no result: HGIII-sPLA2 inh, DAGLB inh, Rtt109 HAT inh)
CCCCNC(=O)CCCCCn1c(=O)[nH]c2cc(OC)c(OC)cc2c1=O	none
NC(=O)c1sc2nc(-c3ccccc3)c3c(c2c1N)CCCC3	Myeloid diff MLP active
CN1CCN(C(c2ccccn2)c2cc(Cl)c3cccnc3c2O)CC1 (centres undefined)	Rtt109 HAT inh 55.8
CCN1C(=O)[C@H]2[C@H]3CN=C(SCc4ccc(C#N)cc4)N3[C@@](Cc3ccccc3)(C(=O)OC)[C@H]2C1=O	H9c2 protect 55
Cc1ccc(CN2CCC(C(=O)Nc3cccc(-c4cccc(F)c4)c3)CC2)o1	none
O=C(COc1ccccc1)OCc1cc2ccccc2[nH]c1=O	none (no result: Rtt109 HAT inh)
CC(C)[C@@H](N)C(=O)NCC1CCC(C(=O)N[C@@H](Cc2ccccc2)C(=O)O)CC1 (some centres undefined)	none
O=C1CSC(=S)N1N=Cc1c(O)ccc2ccccc12	H9c2 protect 56.3
COc1ccccc1N1CCN(C(=O)Cn2nnc(-c3ccncc3)n2)CC1	none
O=C(N/N=C/c1cn(-c2ccccc2)nc1-c1cccs1)c1ccccc1F	H9c2 protect 75.7 (no result: HGIII-sPLA2 inh)
COc1cc2c(cc1OC)CN(CC(O)c1ccccc1)CC2 (centres undefined)	none
N/C(=N\OC(=O)/C=C/c1ccccc1)c1ccccn1	none (no result: Rtt109 HAT inh)
Cc1cc(O)c(C(=O)/C=C/c2ccc(C(C)C)cc2)c(=O)o1	none
COc1ccc(NC(=O)CSc2ncnc3scc(-c4ccc(C)cc4)c23)cc1OC	none (no result: ABHD5 PLIN5 PPI, DAGLB inh, Myeloid diff MLP, Rtt109 HAT inh, H9c2 protect)
O=C(C1CCOCC1)N1CCCC(N2CCN(c3cccc(C(F)(F)F)c3)CC2)C1 (centres undefined)	Rtt109 HAT inh 52
O=S1(=O)c2ccccc2C(O)(c2ccccc2)c2ccccc21	none
COc1ccc(C(=O)COC(=O)Cn2[nH]c(=O)c3ccccc3c2=O)c(OC)c1	H9c2 protect 61.5
O=C(NC1CCCC1)c1cc(=O)[nH]c2ccccc12	none
NC(=O)C1CC(=O)N(c2ccc(OCC(=O)Nc3ccc(Cl)cc3)cc2)C1 (centres undefined)	none
Cc1ccc(C(=O)CC(=O)COc2ccc(Cl)cc2)cc1	H9c2 protect 72
CCc1ccc(/C=C/C(=O)C2C(=O)c3ccccc3C2=O)cc1	Myeloid diff MLP active
CCOCCn1ccc2c(OCC(=O)Nc3cc(OC)ccc3OC)cccc2c1=O	Myeloid diff MLP inconclusive, H9c2 protect 52.6
CCN1C(=O)[C@H]2[C@@H](c3ccc(-c4ccc(C(C)=O)cc4)cc3)N[C@@](C)(C(=O)OC)[C@H]2C1=O	H9c2 protect 52.4 (no result: HGIII-sPLA2 inh)
CCOC(=O)c1cn(CC(=O)Nc2cccc(F)c2)nn1	none (no result: Rtt109 HAT inh)
COc1ccc(/C=N/NC(=O)CCSc2nc3ccccc3s2)cc1OC	none
COc1cc2c(cc1OC)CN(c1nc(CN3CCOCC3)nc3sc4c(c13)CCCC4)CC2	Myeloid diff MLP active
C[C@@H](OC(=O)c1[nH]cnc1C(=O)NCc1ccc(CNC(=O)OC(C)(C)C)cc1)c1ccccc1	H9c2 protect 59
COc1ccccc1-c1cc2nc(-c3ccccc3)cc(N3CCN(C(=O)c4ccco4)CC3)n2n1	H9c2 protect 55 (no result: Rtt109 HAT inh)
COC1=CC(=O)c2c(ccc3ncnc(N)c23)C1=O	ABHD5 PLIN5 PPI 55 (no result: Myeloid diff MLP)
CC1(C)Oc2ccc3ccc(=O)oc3c2/C(=C/Nc2ccccn2)C1=O	H9c2 protect 56
CCCn1nc(NC(=O)c2cccs2)c2cc3cc(OC)ccc3nc21	none
COc1ccccc1OCC(=O)Nc1cccc(N(C)S(C)(=O)=O)c1	none
CCOC(=O)Cn1c(-c2nonc2NC(=O)c2ccccc2F)nc2ccccc21	Myeloid diff MLP active
CCC(=O)c1cn(/C(=C\C(=O)OC(C)(C)C)CCC(OC)OC)cc1CC	Myeloid diff MLP active
O=C/C(=C\Nc1ccccn1)c1nc2cc(Cl)ccc2o1	Myeloid diff MLP active, H9c2 protect 56
CC(C)C(=O)N1CCCC1(C)C(=O)Nc1ccccc1 (centres undefined)	none (no result: HGIII-sPLA2 inh, DAGLB inh, Rtt109 HAT inh)
CC(C)(C)c1ccc(C2=NC(=O)C(CC(=O)O)S2)cc1 (centres undefined)	Myeloid diff MLP active
N#C/C(=C\c1ccc(O)c(O)c1)S(=O)(=O)c1ccccc1	H9c2 protect 50.7
NS(=O)(=O)c1ccc(N2C(=O)C3CC=CCC3C2=O)cc1 (centres undefined)	none
Cc1cc(C(=O)N2CCCC2)n[nH]1	none
COc1ccc(-c2cc(C(F)(F)F)n3nc(C(=O)N4CCN(C(=O)c5ccco5)CC4)cc3n2)cc1	H9c2 protect 55
NC(=O)N=Nc1c2[nH]c3ccccc3nc-2c2ccccc12	Myeloid diff MLP inconclusive, H9c2 protect 60 (no result: DAGLB inh)
COC(=O)c1c(-c2cccc(OC)c2)csc1N	none
COc1cccc(-c2cc3nc(C)cc(N4CCN(C(=O)c5ccoc5)CC4)n3n2)c1	none (no result: Rtt109 HAT inh)
C=CC[C@H](CC(=O)N(CCO)Cc1ccccc1)C(=O)NCCOC(=O)[C@H](CC=C)CC(=O)OC(C)(C)C	none
COc1ccc(-c2[nH]ncc2CN2CCN(C(=O)c3cccs3)CC2)c(F)c1	Myeloid diff MLP active
COc1ccc(N(C(=O)c2snc(C(N)=O)c2N)C(C(=O)NC2CCCC2)c2ccc3ncccc3c2)cc1 (centres undefined)	none
CSc1cccc(NC(=O)COC(=O)C2(c3ccccc3)CC2)c1	none
CSc1ccccc1NC(=O)COc1nsnc1N1CCOCC1	Myeloid diff MLP active
O=C(COC(=O)c1ccccc1C(=O)OCC(=O)NCCc1c[nH]c2ccccc12)NCCc1c[nH]c2ccccc12	H9c2 protect 61.8
Cc1ccc(C(C)C)c(OCc2ccc(C(=O)N/N=C/c3ccc(O)cc3O)cc2)c1	Myeloid diff MLP inconclusive, H9c2 protect 57
O=C1CCN(CCc2ccccc2)CCN1[C@H](COc1ccccc1)Cc1ccccc1	none
Cc1cc(N(CC(=O)NC(C)C)S(C)(=O)=O)ccc1Br	none
COC(=O)c1ccc(NS(=O)(=O)c2c(C)[nH]c(C)c2C(=O)N2CCCC2)cc1	none
CC(=O)Nc1cccc(-c2nnc(-c3ccccc3)o2)c1	none
OCC1CCCC(n2cnc3c(=S)nc[nH]c32)O1 (centres undefined)	Myeloid diff MLP active
CCCCCCCCN1CN2Cc3cc(F)ccc3C2CS1(=O)=O (centres undefined)	none (no result: ABHD5 PLIN5 PPI, DAGLB inh, Myeloid diff MLP, Rtt109 HAT inh, H9c2 protect)
CC(=O)N(C)c1ccc(C(O)(C(F)(F)F)C(F)(F)F)cc1	none
Cc1nc2ccccc2c(=O)n1/N=C/c1c(O)ccc2oc3c(c12)CCCC3	H9c2 protect 100.1
COc1ccc(N2CCN(C(=O)CNC(=O)Cc3ccc(Cl)cc3)CC2)cc1	none
